Each structure is given as a SMILES string.

Holding throughout (assay type): functional
In test [1] the target is Solute carrier family 2, facilitated glucose transporter member 1 (Homo sapiens) (UniProt P11166). Briefly: ST_JUDE_LEISH: Cytotoxicity at 2uM final concentration against transgenic Leishmania Mexicana promastigotes LmGLUT1 that are glucose transport deficient and complemented with the human glucose transporter GLUT1. Activity is measured by DNA content using SYBR green in vitro.

For test [2], the target named is Hexose transporter 1 (Plasmodium falciparum) (UniProt O97467). Nature of the test: ST_JUDE_LEISH: Cytotoxicity at 2uM final concentration against transgenic Leishmania Mexicana promastigotes LmPfHT that are glucose transport deficient and complemented with the Plasmodium falciparum hexose transporter. Activity is measured by DNA content using SYBR green in vitro.

Test [3] concerns the target Glucose transporter (Leishmania mexicana) (UniProt O61059). Nature of the test: ST_JUDE_LEISH: Cytotoxicity at 2uM final concentration against transgenic Leishmania Mexicana promastigotes LmGT2 that are glucose transport deficient and complemented with the L. Mexicana glucose transporter 2. Activity is measured by DNA content using SYBR green in vitro.

Chain of Solute carrier family 2, facilitated glucose transporter member 1 (Homo sapiens) (P11166 whole entry): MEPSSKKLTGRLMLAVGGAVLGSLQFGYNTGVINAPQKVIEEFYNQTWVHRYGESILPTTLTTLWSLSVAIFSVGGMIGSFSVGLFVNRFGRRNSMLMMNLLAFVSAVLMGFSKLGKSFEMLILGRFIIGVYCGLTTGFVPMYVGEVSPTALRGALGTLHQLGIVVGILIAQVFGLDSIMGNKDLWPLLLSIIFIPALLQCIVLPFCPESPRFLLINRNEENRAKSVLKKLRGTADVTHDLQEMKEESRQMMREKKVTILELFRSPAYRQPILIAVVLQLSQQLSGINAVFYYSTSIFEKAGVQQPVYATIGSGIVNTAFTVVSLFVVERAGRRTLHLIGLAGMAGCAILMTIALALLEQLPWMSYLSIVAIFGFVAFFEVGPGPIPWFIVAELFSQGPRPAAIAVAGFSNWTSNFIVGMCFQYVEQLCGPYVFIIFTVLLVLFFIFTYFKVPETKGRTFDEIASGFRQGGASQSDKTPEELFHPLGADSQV

By inhibition is commonly meant the change of the read-out against control, counted positive when it falls. Consider `FC(F)(F)c1ccc2[nH]ccc(=NN=Cc3ccccc3Cl)c2c1`, for which the inhibition came to 2.85% in test [1], 1.66% in test [2] and 1.62% in test [3].

`Cc1cccc(C=NN=c2cc(C)[nH]c3ccc(F)cc23)n1`: the inhibition in test [1] turned out to be 6.63%; in test [2], 6.71%; in test [3], 4.02%.

Turning to `CCCc1cc(C(C)=O)ccc1OCCCON1C(=N)N=C(N)NC1(C)C`, the values for the inhibition in test [1], in test [2] and in test [3] were 22.1%, 29.3% and 20.5%, respectively.

Consider `Cc1ccc(NC(=O)c2ccc3ncccc3c2)cc1OC1CCN(C(C)C)C1` (stereo unspecified), for which the inhibition in test [1] stood at 8.85%; in test [2], 10.2%; in test [3], 9.34%.

Take `COc1ccc2nccc([C@@H](O)CN3CCC(NC(=O)C(c4cc5ccccc5s4)N4CCN(c5ccccc5OC)CC4)CC3)c2c1` (stereo partly specified): the values for the inhibition in test [1], in test [2] and in test [3] were 1.84%, 1.89% and 0.56%, respectively.

Take `O=C(CC1SC(N2N=C(c3cccs3)CC2c2ccccc2)=NC1=O)Nc1ccc(Cl)cc1` (stereo unspecified): the inhibition in test [1] is 1.98%; in test [2], 2.91%; in test [3], -0.33%.

As to `COc1cc(CNc2ncc(-c3ccsc3)c(-c3nccs3)n2)cc(OC)c1`, the inhibition in test [1] is 1.79%; in test [2], 1.49%; in test [3], -0.78%.

For the compound `O=C1CCCN1CCCNCc1ccc(-c2ccc(-c3nc4cc(F)ccc4[nH]3)s2)cc1`, the inhibition in test [1] amounted to 2.19%; in test [2], 1.67%; in test [3], 6.85%.

As for `N#Cc1ccc(CNCCCCCCCNCc2ccc(-c3ccccc3)cc2)cc1`, the figures for the inhibition in test [1], in test [2] and in test [3] were 4.19%, 5.01% and 5.28%, respectively.

For the compound `CN(C)CCNCc1cccc(-c2cccc(-c3nc4ccccc4[nH]3)c2)c1`, the values for the inhibition in test [1], in test [2] and in test [3] were 2.56%, 2.66% and 1.85%, respectively.

As for `COc1cc(NC(=O)Nc2ccc([N+](=O)[O-])cc2OC)c(OC)cc1Cl`, the inhibition in test [1] came to 16.6%; in test [2] it was 9.29%; in test [3] it was 5%.

Turning to `COc1ccc(CNC(=O)NC2CCN(c3ccnc(Nc4ccc(F)cc4)n3)C2)cc1` (stereo unspecified), the inhibition worked out at 7.84% in test [1], 5.37% in test [2] and 7.65% in test [3].

Take `OC1CCC(Nc2ccc3ncc(-c4ccc5ccccc5c4)n3n2)CC1` (stereo unspecified): the results for the inhibition in test [1], in test [2] and in test [3] were 1.14%, 3.23% and 3.53%, respectively.

With `CC(C)C[C@H](NC(=O)c1cccc(F)c1)C(=O)N[C@H](/C=N/NC(=O)c1ccccc1)CCc1ccccc1`, the inhibition was -1.39% in test [1], 3.32% in test [2] and 0.18% in test [3].

Consider `CCN(CC)c1ccc(-c2nc3cc(Cl)cnc3[nH]2)cc1`, for which the inhibition in test [1] was 5.04%; in test [2], 5.32%; in test [3], 3.88%.

As for `CC(C)NC(C)(C)CN(Cc1ccc(-c2ccc(C(F)(F)F)cc2)cc1)C(=O)Cn1c(CCc2cccc(F)c2F)nc(=O)c2ccccc21`, the inhibition in test [1] is 0.37%; in test [2], -0.61%; in test [3], -0.1%.

As to `COc1cc(OC)c2c(C)cc(NCCCN3CCOCC3)nc2c1`, the values for the inhibition in test [1], in test [2] and in test [3] were 1.92%, 0.95% and -0.42%, respectively.

Consider `CCCN(CCC)CC(O)COc1ccccc1C(=O)Nc1ccccc1` (stereo unspecified), for which the inhibition in test [1] was 1.49%; in test [2], 1.09%; in test [3], -5%.

As to `Cc1cc(=NN=Cc2ccc(Cl)cc2)c2ccccc2[nH]1`, the inhibition turned out to be 4.28% in test [1], 6.86% in test [2] and 3.97% in test [3].

Turning to `Cc1ccccc1Nc1nc(NCc2ccccc2)nc2ccccc12`, the figures for the inhibition in test [1], in test [2] and in test [3] were 14.9%, 10.9% and 5.77%, respectively.

Take `c1ccc2c(NCCCCCCNc3ccnc4ccccc34)ccnc2c1`: the inhibition in test [1] is -2.25%; in test [2] it was -0.51%; in test [3], -2.32%.

In the case of `Cc1[nH]c(C)c(-c2ccc(Oc3ccc(Cl)cc3)cc2)c(=O)c1C`, the inhibition in test [1] was determined as 11.4%; in test [2], 30.5%; in test [3], 1.29%.

`OC(CN1CCN(c2cccc(Cl)c2)CC1)C(c1ccccc1)c1ccccc1` (stereo unspecified): the inhibition is -1.02% in test [1], 2.99% in test [2] and -2.94% in test [3].

`O=[N+]([O-])c1ccc(-c2ccc(C=NNc3nc(Nc4ccccc4)nc(Nc4ccccc4)n3)o2)cc1`: the inhibition was 0.91% in test [1], -0.88% in test [2] and -1.48% in test [3].

In the case of `COc1cccc(C(=O)Nc2sc3c(c2C(N)=O)CCCC3)c1OC`, the inhibition came to 0.25% in test [1], 8.04% in test [2] and 12.7% in test [3].

As to `Cc1cccc2nc(-c3ccc(-c4ccc(CN5CCN(C6CCN(C)CC6)CC5)cc4)s3)[nH]c12`, the inhibition was 0.65% in test [1], 1.2% in test [2] and -2.96% in test [3].

For `COc1cc(Cc2cnc(N)nc2N)cc(OCCn2ccccc2=O)c1OC`, the inhibition in test [1] is 2.42%; in test [2] it was 2.33%; in test [3] it was 1.46%.

`CCCCCCCc1c(C)nc2cc(OC)ccc2c1O`: the inhibition in test [1] turned out to be 7.36%; in test [2] it was 9.59%; in test [3] it was 7.02%.

Take `CCc1sc(-c2ccc(C(C)(C)C)cc2)nc1C(=O)NCCCN1CCCC1=O`: the inhibition in test [1] is -1.44%; in test [2], -2.22%; in test [3], -4.69%.

As to `COc1ccc(NC(=O)Nc2ccc(-c3ccncc3)c(Cl)c2)cc1N1CCN(C)CC1`, the inhibition is -1.37% in test [1], -0.91% in test [2] and -2.2% in test [3].

As for `CCC1=C(CC2NCCc3cc(OC)c(OC)cc32)CC2c3cc(OC)c(OC)cc3CCN2C1` (stereo unspecified), the inhibition turned out to be 87.8% in test [1], 92.4% in test [2] and 89.6% in test [3].

As for `Cc1cc(-c2ccc3c(c2)CCN(CCC2CCC(NC(=O)/C=C/c4cccc(Cl)c4)CC2)CC3)on1` (stereo unspecified), the inhibition in test [1] stood at 4.19%; in test [2], 3.51%; in test [3], 3.57%.

On to `COc1ccc(NC(=O)[C@H](Cc2ccccc2)Nc2cc(C)nc(NCC3CCCCC3)n2)cc1`, for which the inhibition in test [1] worked out at 1.62%; in test [2], 2.59%; in test [3] it was 0.65%.

As for `CNC(=O)Cc1ccc(C(=O)Nc2cccc(-c3cccc(-c4nc5cccc(C)c5[nH]4)c3)c2)cc1`, the values for the inhibition in test [1], in test [2] and in test [3] were -2.05%, -0.87% and -1.69%, respectively.

Take `COc1cc2ncnc(NCCc3ccccc3Cl)c2cc1OC`: the inhibition was -1.61% in test [1], -0.48% in test [2] and -0.92% in test [3].

Turning to `COc1ccc(C2CCN(CCCCNC(=O)c3ccc(NC(=O)c4ccc(Cl)cc4)cc3)CC2)cc1Cl`, the inhibition is -0.02% in test [1], 0.63% in test [2] and 4.45% in test [3].

With `O=c1cc(NCCCNCc2cc3ccc(Br)cc3s2)[nH]c2ccccc12`, the inhibition in test [1] was -0.97%; in test [2] it was -0.27%; in test [3], 0.6%.

For the origin of these results see ChEMBL document CHEMBL3433997, “St. Jude Leishmania screening dataset” (2016).
